Test results as given in the OligoGym collection.

Target: KRBA1
Test: pooled miR-30 sensor sort-seq; sequence = guide strand
Conditions: shRNA

First: TCTGAGACCTAGAGTCTCCTGG
Second: TTCTTCACTGTGTGATCTGTGG
The sensor-assay potency score (higher = more potent) of the first is higher: -0.0756 for the first, -0.539 for the second.

First: TCTTCCATGTCCAAGCTCCAGG
Second: TTCTCCAGCTGAGAAACCGGGC
The sensor-assay potency score (higher = more potent) of the first is lower: -1.05 for the first, -0.802 for the second.

First: ATTTGATTGAATCTGAGCCAAG
Second: TTGTCTGCTGTCCAGTTCCTGG
The sensor-assay potency score (higher = more potent) of the first is lower: -1.53 for the first, -1.35 for the second.

First: TTCACTGTGTGATCTGTGGGGT
Second: TAGAGGACAGCAGCTGCTGGGA
The sensor-assay potency score (higher = more potent) of the first is higher: 0.493 for the first, -1.32 for the second.

Going from TCTCCAAACAAGAACTCTGGGA to TTGGCTGCAACTCTGGGTCTTC, the sensor-assay potency score (higher = more potent) rises from -0.424 to -0.346.

Going from TTGTCGGCAGTTTTGATGGGGA to TTTGTCGGCAGTTTTGATGGGG, the sensor-assay potency score (higher = more potent) rises from -0.192 to 0.519.

Target: KRBA2
Test: as above
Conditions: shRNA

Going from TGTGTCTCTGTAGCAATCCTTT to TTGCTTTCTACTAACTTTGTTA, the sensor-assay potency score (higher = more potent) rises from -1.24 to 0.0117.

Going from TTTAGCTTCTTTAACTTCCTTT to TTGAGCTCATGAACAACCTGGT, the sensor-assay potency score (higher = more potent) falls from 0.674 to 0.411.

First: TTGCTGTTGTAACTTTTGCTTT
Second: TATAAGACAATAACTTCTTTGG
The sensor-assay potency score (higher = more potent) of the first is lower: -1.09 for the first, -0.185 for the second.

Compared with TAACAAGACACTGACCACCTCA, TAAGACAATAACTTCTTTGGTG is higher in sensor-assay potency score (higher = more potent): 0.174 for the first, 0.507 for the second.

First: ATTGAGCTCATGAACAACCTGG
Second: TGAACTTGAACTCACCATCGGC
The sensor-assay potency score (higher = more potent) of the first is lower: -0.217 for the first, 0.0582 for the second.

Target: KRCC1
Test: as above
Conditions: shRNA

Going from TTATCTGAGGAGAAGTGCTTGT to TTCTGTACTGACATGTACGGTT, the sensor-assay potency score (higher = more potent) falls from 0.253 to -0.0449.

Going from TTGATGAGTACTGGTACTGTTA to TTAACCTCTCCTTTGTACCCAC, the sensor-assay potency score (higher = more potent) rises from -0.491 to -0.366.

Compared with TTTTTCTGAGAAACAGTCCCTC, TTTCTTAGAGACTACATCTCGG is lower in sensor-assay potency score (higher = more potent): -0.167 for the first, -0.234 for the second.

First: TTCTTGTTGATTAAAGTTCAGG
Second: TTCTCTTATGCTTAGACCGCTC
The sensor-assay potency score (higher = more potent) of the first is lower: -0.822 for the first, -0.386 for the second.

First: TTAGAGACTACATCTCGGCTTT
Second: TTGTTGATTAAAGTTCAGGGGT
The sensor-assay potency score (higher = more potent) of the first is higher: 0.863 for the first, -0.113 for the second.

Compared with TTTCTGTACTGACATGTACGGT, TTCTTAGAGACTACATCTCGGC is higher in sensor-assay potency score (higher = more potent): -0.751 for the first, -0.216 for the second.

Target: KRI1
Test: as above
Conditions: shRNA

Compared with TTTGTTGAGGATGTAATCCCGC, TTACTTTCCGCAGCTTCTCCAG is lower in sensor-assay potency score (higher = more potent): -0.152 for the first, -1.11 for the second.

Compared with TACTTTCCGCAGCTTCTCCAGC, TTGAGCTCTTCCTGCTTCTTTG is lower in sensor-assay potency score (higher = more potent): -0.735 for the first, -1.32 for the second.
